Experimental data published in the supplement of paper PMC6853941.

Each molecule was assayed on MCF10A (assay: perturbation Mahalanobis distance of morphological profile vs DMSO controls (Mahalanobis distance (SD units)); higher = stronger morphological change, active = 7 or more). Details: screen batch: Batch1_Mahalanobis_Distance; 72 h.
Protocol: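 MCF10A cells were seeded onto drugs dispensed acoustically into 384-well plates, using one dose per drug chosen from its human peak plasma concentration, and incubated for 72 h at 37 °C. Cells were stained for DNA, tubulin and mitochondria and imaged; 78 CellProfiler features were extracted, plate-normalised and compared with DMSO wells.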
`CCC1(c2ccccc2)NC(=O)N(C)C1=O` (configuration not stated) [Mephenytoin] (343.8 µM) was tested, and the “perturbation Mahalanobis distance” value was 3.16 (inactive).
With `CNNCc1ccc(C(=O)NC(C)C)cc1` [Procarbazine] (13.6 µM) the “perturbation Mahalanobis distance” value was 2.07 (inactive).
In the case of `CC1=NS(=O)(=O)c2cc(Cl)ccc2N1` [Diazoxide] (86.7 µM), the “perturbation Mahalanobis distance” value is reported as 2.69 (inactive).
With `Nc1nc(=O)c2ncn(COC(CO)CO)c2[nH]1` [Ganciclovir] (98 µM) the “perturbation Mahalanobis distance” value was 3.22 (inactive).
In the case of `O=C1OCCN1/N=C/c1ccc([N+](=O)[O-])o1` [Furazolidone] (22.2 µM), the “perturbation Mahalanobis distance” value is reported as 3.46 (inactive).
For `OC(CCCN1CCCCC1)(c1ccccc1)c1ccccc1` [Diphenidol] (2.6 µM), the “perturbation Mahalanobis distance” value was 2.49 (inactive).
With `CS(=O)(=O)OCCCCOS(C)(=O)=O` [Busulfan] (1.4 µM) the “perturbation Mahalanobis distance” value was 2.31 (inactive).
With `Cc1ccc(NC(=O)c2ccc(CN3CCN(C)CC3)cc2)cc1Nc1nccc(-c2cccnc2)n1` [Imatinib] (14 µM) the “perturbation Mahalanobis distance” value was 4.06 (inactive).
`CCOC(=O)c1ncn2c1CN(C)C(=O)c1cc(F)ccc1-2` [Flumazenil] (1.6 µM) was tested, and the “perturbation Mahalanobis distance” value was 4.28 (inactive).
For `NC[C@@H]1O[C@H](O[C@H]2[C@@H](O)[C@H](O[C@@H]3[C@@H](O)[C@H](N)C[C@H](N)[C@H]3O[C@H]3O[C@H](CO)[C@@H](O)[C@H](O)[C@H]3N)O[C@@H]2CO)[C@H](N)[C@@H](O)[C@@H]1O` [Paromomycin] (332.3 µM), the “perturbation Mahalanobis distance” value was 4.01 (inactive).
With `Cc1ccccc1C(=O)Nc1ccc(C(=O)N2CCC[C@@H](O)c3cc(Cl)ccc32)c(C)c1` [Tolvaptan] (11.1 µM) the “perturbation Mahalanobis distance” value was 2.12 (inactive).
With `Cc1nc2n(c(=O)c1CCN1CCC(c3noc4cc(F)ccc34)CC1)CCCC2` [Risperidone] (73 µM) the “perturbation Mahalanobis distance” value was 2.9 (inactive).
For `Clc1ccc(C(c2ccccc2Cl)C(Cl)Cl)cc1` (configuration not stated) [Mitotane] (62.5 µM), the “perturbation Mahalanobis distance” value was 3.41 (inactive).
For `COc1cc2nc(N3CCN(C(=O)C4CCCO4)CC3)nc(N)c2cc1OC` (configuration not stated) [Terazosin] (1 µM), the “perturbation Mahalanobis distance” value was 2.35 (inactive).
`c1ccc([C@H]2CN3CCSC3=N2)cc1` [Levamisole] (11.7 µM) was tested, and the “perturbation Mahalanobis distance” value was 2.32 (inactive).
For `CC[C@]1(O)C[C@H]2CN(CCc3c([nH]c4ccccc34)[C@@](C(=O)OC)(c3cc4c(cc3OC)N(C)[C@H]3[C@@](O)(C(=O)OC)[C@H](OC(C)=O)[C@]5(CC)C=CCN6CC[C@]43[C@@H]65)C2)C1` [Vinblastine] (0.12 µM), the “perturbation Mahalanobis distance” value was 11.4 (active).
With `CCOC(=O)C1=C[C@@H](OC(CC)CC)[C@H](NC(C)=O)[C@@H](N)C1` [Oseltamivir] (1 µM) the “perturbation Mahalanobis distance” value was 2.31 (inactive).
`CC(=O)S[C@@H]1CC2=CC(=O)CC[C@]2(C)[C@H]2CC[C@@]3(C)[C@@H](CC[C@@]34CCC(=O)O4)[C@H]12` [Spironolactone] (3 µM) was tested, and the “perturbation Mahalanobis distance” value was 3.75 (inactive).
`CCN(CC)C(=S)SSC(=S)N(CC)CC` [Disulfiram] (6.7 µM) was tested, and the “perturbation Mahalanobis distance” value was 2.16 (inactive).
For `COc1cc(C)c(/C=C/C(C)=C/C=C/C(C)=C/C(=O)O)c(C)c1C` [Acitretin] (7.7 µM), the “perturbation Mahalanobis distance” value was 6.19 (inactive).
`CC(=O)O.C[C@H](N)C(=O)O.NCCCC[C@H](N)C(=O)O.N[C@@H](CCC(=O)O)C(=O)O.N[C@@H](Cc1ccc(O)cc1)C(=O)O` [Glatiramer Acetate] (50 µM) was tested, and the “perturbation Mahalanobis distance” value was 2.19 (inactive).
With `NC(=O)N[C@@H](CCC(=O)O)C(=O)O` [Carglumic Acid] (68.4 µM) the “perturbation Mahalanobis distance” value was 2.14 (inactive).
For `O=C(C1CCCCC1)N1CC(=O)N2CCc3ccccc3C2C1` (configuration not stated) [Praziquantel] (3.2 µM), the “perturbation Mahalanobis distance” value was 3.15 (inactive).
`CC(C)(C#N)c1cc(Cn2cncn2)cc(C(C)(C)C#N)c1` [Anastrozole] (0.51 µM) was tested, and the “perturbation Mahalanobis distance” value was 3.5 (inactive).
For `CCC(c1ccccc1)c1c(O)oc2ccccc2c1=O` (configuration not stated) [Phenprocoumon] (64.2 µM), the “perturbation Mahalanobis distance” value was 2.32 (inactive).
With `N=C(N)c1ccc(OCCCCCOc2ccc(C(=N)N)cc2)cc1` [Pentamidine] (7.4 µM) the “perturbation Mahalanobis distance” value was 7.67 (active).
`C[C@H]1O[C@@H](O[C@H]2[C@@H](O)C[C@H](O[C@H]3[C@@H](O)C[C@H](O[C@H]4CC[C@@]5(C)[C@H](CC[C@@H]6[C@@H]5CC[C@]5(C)[C@@H](C7=CC(=O)OC7)CC[C@]65O)C4)O[C@@H]3C)O[C@@H]2C)C[C@H](O)[C@@H]1O` [Digitoxin] (0.16 µM) was tested, and the “perturbation Mahalanobis distance” value was 12.1 (active).
`COc1cc(N)c(Cl)cc1C(=O)NC1CCN(CCCOc2ccc(F)cc2)CC1OC` (configuration not stated) [Cisapride] (0.85 µM) was tested, and the “perturbation Mahalanobis distance” value was 3.31 (inactive).
In the case of `CCN(CC)C(=O)N1CCN(C)CC1` [Diethylcarbamazine] (6.3 µM), the “perturbation Mahalanobis distance” value is reported as 2.96 (inactive).
`OC(c1cc(C(F)(F)F)nc2c(C(F)(F)F)cccc12)C1CCCCN1` (configuration not stated) [Mefloquine] (23.8 µM) was tested, and the “perturbation Mahalanobis distance” value was 13.3 (active).
With `COCCCC/C(=N\OCCN)c1ccc(C(F)(F)F)cc1` [Fluvoxamine] (3.9 µM) the “perturbation Mahalanobis distance” value was 2.43 (inactive).
For `CC(C)NCC(O)c1ccc(O)c(O)c1` (configuration not stated) [Isoproterenol] (11.8 µM), the “perturbation Mahalanobis distance” value was 3.12 (inactive).
